{"source": "PubChem BioAssay (Tox21)", "note": "Records with an inconclusive call do not appear. Active and inactive are the calls of the source. The call rests on the fitted dose curve; in most records, active means well fitted inhibition curve with a large enough effect in the repeat runs; inconclusive means weak or mixed curves; inactive means no such curve, though single readings can be large or run the other way. Potency means the concentration at half of the fitted maximal effect."}
{"target": "Cytochrome P450 1A2 (Homo sapiens) (UniProt P05177)", "sequence (P05177 whole entry, looked up)": "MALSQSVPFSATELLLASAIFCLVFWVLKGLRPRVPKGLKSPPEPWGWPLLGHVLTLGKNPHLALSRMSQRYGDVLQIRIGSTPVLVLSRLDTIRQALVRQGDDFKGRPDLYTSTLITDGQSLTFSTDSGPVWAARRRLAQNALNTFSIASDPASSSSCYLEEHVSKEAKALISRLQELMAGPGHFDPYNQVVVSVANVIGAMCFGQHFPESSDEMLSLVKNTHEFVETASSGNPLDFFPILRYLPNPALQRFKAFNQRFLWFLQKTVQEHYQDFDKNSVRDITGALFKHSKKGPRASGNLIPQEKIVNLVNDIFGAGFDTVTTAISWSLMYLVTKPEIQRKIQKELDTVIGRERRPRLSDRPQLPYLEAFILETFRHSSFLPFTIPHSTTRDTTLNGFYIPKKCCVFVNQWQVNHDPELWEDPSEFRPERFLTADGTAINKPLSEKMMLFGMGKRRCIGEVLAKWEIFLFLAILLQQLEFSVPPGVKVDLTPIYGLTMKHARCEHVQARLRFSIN", "experiment": "Cytochrome P450 Family 1 Subfamily A Member 2 (CYP1A2) small molecule antagonists: luciferase reporter qHTS assay (AID 1671199); further: nearly all actives have a fitted effect of over 50% in size", "conditions": "P450-Glo CYP1A2 enzyme, luciferin luminescence, 1 h; series mostly up to 115 µM", "procedure,_shortened": "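Steps: enzyme-substrate mix dispensed; test compounds and furafylline control pinned in; 10 min room temperature; NADPH regeneration solution added, 1 h; reaction stopped with luciferin detection reagent; luminescence read after 20 min.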"}
{"molecule": "Cc1c(Cl)c(=O)oc2cc(O)ccc12", "Potency": "17.8 µM (active)"}
{"molecule": "CCOc1ccc([N+](=O)[O-])cc1", "Potency": "32.2 µM (active)"}
{"molecule": "CCCCCCCCOC(=O)c1cc(O)c(O)c(O)c1", "Potency": "71 µM (active)"}
{"molecule": "CC1=C(/C=C/C(C)=C/C=C/C(C)=C\\C(=O)O)C(C)(C)CCC1", "Potency": "40 µM (active)"}
{"molecule": "c1ccc(C[P+](c2ccccc2)(c2ccccc2)c2ccccc2)cc1", "Potency": "inactive"}
{"molecule": "c1ccc2cc3c4ccccc4c4ccccc4c3cc2c1", "Potency": "0.225 µM (active)"}
{"molecule": "O=C(Nc1ccccc1)c1cc(Cl)ccc1O", "Potency": "12.6 µM (active)"}
{"molecule": "CN1CCN(CCCN2c3ccccc3Sc3ccc(Cl)cc32)CC1", "Potency": "2.57 µM (active)"}
{"molecule": "O=C(Cl)c1ccc(Cl)cc1Cl", "Potency": "63.3 µM (active)"}
{"molecule": "c1ccc(-c2ccc(C(c3ccccc3)n3ccnc3)cc2)cc1", "note": "(stereo unspecified)", "Potency": "5.49 µM (active)"}
{"molecule": "O=C(NCc1ncc(C(F)(F)F)cc1Cl)c1c(Cl)cccc1Cl", "Potency": "31.7 µM (active)"}
{"molecule": "CN[C@H]1CC[C@@H](c2ccc(Cl)c(Cl)c2)c2ccc(S(N)(=O)=O)cc21", "Potency": "inactive"}
{"molecule": "N#Cc1nc(Cl)c(Cl)c(Cl)c1Cl", "Potency": "5.03 µM (active)"}
{"molecule": "c1ccc(-c2ccccc2-c2ccccc2)cc1", "Potency": "3.17 µM (active)"}
{"molecule": "CCCCCCCCCC[N+](C)(CCCCCCCCCC)CCC[Si](OC)(OC)OC", "Potency": "20 µM (active)"}
{"molecule": "NCc1cccc(C2CCN(C(=O)c3ccc(C#Cc4ccccc4F)o3)CC2)c1", "Potency": "71 µM (active)"}
